Activity calls are given as the source filed them. The calls were made as follows: active = hit-call score of the fitted dose curve at least 0.9, where 1 is the maximum; inactive = score below 0.9. Peptide text beside a SMILES is read from it.
assay: CCTE_Shafer_MEA_acute_per_network_burst_electrodes_number_mean: CCTE's Neural Acute Assay for Mean Number of Electrodes in a Network Burst, Shafer Lab (AID 2284021);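 also: curves fitted for decreases only so hits reduce electrodes per burst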
Protocol: CCTE_Shafer_MEA_acute assay is conducted using Axion Biosystems 48 well microelectrode array (MEA) plates and Maestro recording system. Each well of the MEA plate contains a grid of 16 microelectrodes embedded in the culture surface. Electrically active cells, such as neurons, can be cultured over the electrodes, and electrical activity in these cells can be recorded extracellularly. The spontaneous firing of neurons is captured from each electrode on a microsecond timescale providing both temporally and spatially precise data. […] The CCTE_Shafer_MEA_acute assay uses primary cultures of rat cortical neurons. As these cultures mature over time, neural networks develop functional activity and form cohesive networks in which electrical activity can be highly coordinated. Baseline 40-minute recordings are made on days post-plating 13 or 15, followed by a secondary 40-minute recording after chemical exposure.CCTE_Shafer_MEA_acute_per_network_burst_electrodes_number_mean is a component of the CCTE_Shafer_MEA_acute assay. It measures the average number of electrodes with activity during a network burst (a temporally-clustered group of action potential firing across multiple electrodes) in a recording in a microelectrode array (MEA) using Axion Biosystems Maestro 768 channel amplifier with the AxIS adaptive spike detector. The recordings before and after chemical treatment are used to calculate a percent change in the mean number of electrodes participating in network bursts in each well.Data from the assay component CCTE_Shafer_MEA_acute_per_network_burst_electrodes_number_mean was analyzed into 1 assay endpoint. This assay endpoint, CCTE_Shafer_MEA_acute_per_network_burst_electrodes_number_mean, was analyzed in the negative analysis fitting direction relative to DMSO as the negative control and baseline of activity. Using a type of functional reporter, gain or loss-of-signal activity can be used to understand electrical activity.
Spontaneous activity in the cortical cultures was recorded using an Axion Biosystems Maestro 768 channel amplifier and Axion Integrated Studios (AxIS) v1.8 (or later) software. The amplifier recorded from all channels simultaneously (gain = 1200 x; sampling rate = 12.5 kHz/channel): raw signals were filtered with a Butterworth band-pass filter (300-5000 Hz), which filters out slower local field potentials leaving only fast potentials, i.e., "spikes", arising from extracellular currents associated with action potentials (Pine 2006; Wheeler and Nam 2011). On-line spike detection of filtered signals was conducted with the AxIS adaptive spike detector, using a threshold of 8x the root mean squared (rms) noise on each channel. Any electrodes with rms noise levels greater than 5 uV were grounded (e.g., no data were recorded). Once grounded, an electrode was grounded for the duration of the experiment. All recordings were conducted at 37 C. Wells were deemed usable if on the day of the exposure >/= 10 electrodes were active (defined as >/= 5 spikes/min). On DIV 13 or 15, a minimum of three wells from one cortical culture preparation were treated with each compound (0.03-40 uM). Prior to recording baseline activity, each mwMEA plate was placed in the Maestro at 37 C and allowed to sit for 20 min while firing rates stabilized. Baseline activity (40 min) was recorded before the addition of each compound. An additional 40 min of spontaneous activity was recorded in the presence of each compound. Changes in network parameters relative to baseline were assessed following compound treatment.

Q: Which AC50 does the source give for `CCCCCCCCCCCC(=O)N(C)CC(=O)O` here?
A: The AC50 was 2900 nM (active).

Q: Which outcome does the source give for `Nc1cccc(N)n1` here?
A: The outcome was “inactive”.

Q: Which outcome does the source give for `Nc1nc(N)nc(-c2ccccc2)n1` here?
A: Its outcome is “inactive”.

Q: With `COC(=O)[C@H](Cc1ccccc1)NC(=O)[C@@H](N)CC(=O)O` (H-Asp-Phe-OMe) as the compound, how does the AC50 read?
A: The AC50 was 15000 nM (active).

Q: Which AC50 does the source give for `CC(C)C(=O)OCCc1ccccc1` here?
A: Its AC50 is 21.3 nM (active).

Q: For `CC1(C)CC(O)CC(C)(C)N1[O]`, which outcome is on record?
A: Its outcome is “inactive”.

Q: With `CCCC(C)C(=O)OCC` (stereo not drawn) as the compound, how does the outcome read?
A: The outcome was “inactive”.

Q: For `C1CNCCN1`, which outcome is on record?
A: The outcome was “inactive”.

Q: With `Cc1c(C(=O)c2c[nH]n(C)c2=O)ccc(S(C)(=O)=O)c1C1=NOCC1` as the compound, how does the outcome read?
A: The outcome was “inactive”.

Q: With `Oc1ccccc1Cc1ccccc1O` as the compound, how does the outcome read?
A: Its outcome is “inactive”.

Q: For `c1ccc(Nc2cccc3ccccc23)cc1`, which outcome is on record?
A: The outcome was “inactive”.

Q: For `CC(CCC(=O)O)(c1ccc(O)cc1)c1ccc(O)cc1`, which outcome is on record?
A: Its outcome is “inactive”.

Q: Which outcome does the source give for `CC/C=C\CCOC(=O)c1ccccc1O` here?
A: The outcome was “inactive”.
